Here are results for two sequences from article PMC7862700, “An all-to-all approach to the identification of sequence-specific readers for epigenetic DNA modifications on cytosine”.

Common to all, as to test: DAPPL (digital affinity profiling via proximity ligation, sequencing); 10 mM Tris-HCl pH 7.5, 50 mM NaCl, 1 mM DTT, 4% glycerol, room temperature, 30 min; GST-TFs on glutathione beads, 16-mer random dsDNA library, 0.1% formaldehyde crosslink after washing; high values mean tight binding
Test [1] deals with T1, ELK3 (Homo sapiens, UniProt P41970 1-407).
T1 sequence: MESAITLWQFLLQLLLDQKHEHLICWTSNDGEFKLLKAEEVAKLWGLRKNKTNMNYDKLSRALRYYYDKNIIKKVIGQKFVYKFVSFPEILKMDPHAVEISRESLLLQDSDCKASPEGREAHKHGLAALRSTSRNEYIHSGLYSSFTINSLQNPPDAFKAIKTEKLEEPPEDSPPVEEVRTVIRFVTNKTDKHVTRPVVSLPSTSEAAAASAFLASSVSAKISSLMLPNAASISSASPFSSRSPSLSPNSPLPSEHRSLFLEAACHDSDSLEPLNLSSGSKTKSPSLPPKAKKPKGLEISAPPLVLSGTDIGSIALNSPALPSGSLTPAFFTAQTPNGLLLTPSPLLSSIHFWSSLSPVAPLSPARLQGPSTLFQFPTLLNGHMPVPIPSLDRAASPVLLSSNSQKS
The following applies: protein: recombinant; tags: N-terminal GST; dsDNA, one strand shown. In outline:
(§1)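 Human transcription factors were made in yeast as GST fusions, captured on glutathione beads and barcoded with DNA. With a tag-only sample included, the pool was incubated with 200 nmole of a random double-stranded 16-mer DNA library in Tris/NaCl/DTT/glycerol buffer at room temperature for 30 min, then crosslinked with 0.1% formaldehyde after washing, ligated by proximity, amplified and sequenced. For binding signal, each hexamer's read frequency for a factor is divided by its frequency for the tag-only sample.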

Test [2] deals with HSF1 (Homo sapiens, UniProt Q00613 1-529). The following applies: protein: recombinant; tags: N-terminal GST; chain copies: 3; dsDNA, one strand shown. In outline: as §1
Chain of HSF1 (Q00613 whole entry): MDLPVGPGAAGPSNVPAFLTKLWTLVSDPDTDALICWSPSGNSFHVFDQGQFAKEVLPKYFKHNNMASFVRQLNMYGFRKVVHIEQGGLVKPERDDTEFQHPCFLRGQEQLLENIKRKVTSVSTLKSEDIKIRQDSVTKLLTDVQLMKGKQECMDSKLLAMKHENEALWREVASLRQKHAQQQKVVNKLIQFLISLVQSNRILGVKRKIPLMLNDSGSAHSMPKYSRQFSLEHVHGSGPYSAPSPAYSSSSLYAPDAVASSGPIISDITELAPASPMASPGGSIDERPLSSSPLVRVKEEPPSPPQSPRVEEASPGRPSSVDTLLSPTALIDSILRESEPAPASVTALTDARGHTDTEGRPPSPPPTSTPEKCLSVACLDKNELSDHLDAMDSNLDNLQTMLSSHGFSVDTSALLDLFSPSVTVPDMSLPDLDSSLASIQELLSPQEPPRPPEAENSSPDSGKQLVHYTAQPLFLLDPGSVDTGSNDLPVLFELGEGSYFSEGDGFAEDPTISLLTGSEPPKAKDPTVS
For test [3], the target named is T2, SPIC (Homo sapiens, UniProt Q8N5J4 1-248).
T2 sequence: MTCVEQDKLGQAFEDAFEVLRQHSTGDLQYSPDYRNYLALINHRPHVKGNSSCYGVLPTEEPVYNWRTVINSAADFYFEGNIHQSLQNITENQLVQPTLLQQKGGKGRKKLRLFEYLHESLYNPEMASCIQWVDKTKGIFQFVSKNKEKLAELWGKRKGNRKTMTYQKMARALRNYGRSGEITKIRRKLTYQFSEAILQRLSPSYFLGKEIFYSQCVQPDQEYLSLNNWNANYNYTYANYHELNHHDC
The note with it: protein: recombinant; tags: N-terminal GST; dsDNA, one strand shown. In a few lines: as §1

The target of test [4] is T3, ELF3 (Homo sapiens, UniProt P78545 1-371).
T3 sequence: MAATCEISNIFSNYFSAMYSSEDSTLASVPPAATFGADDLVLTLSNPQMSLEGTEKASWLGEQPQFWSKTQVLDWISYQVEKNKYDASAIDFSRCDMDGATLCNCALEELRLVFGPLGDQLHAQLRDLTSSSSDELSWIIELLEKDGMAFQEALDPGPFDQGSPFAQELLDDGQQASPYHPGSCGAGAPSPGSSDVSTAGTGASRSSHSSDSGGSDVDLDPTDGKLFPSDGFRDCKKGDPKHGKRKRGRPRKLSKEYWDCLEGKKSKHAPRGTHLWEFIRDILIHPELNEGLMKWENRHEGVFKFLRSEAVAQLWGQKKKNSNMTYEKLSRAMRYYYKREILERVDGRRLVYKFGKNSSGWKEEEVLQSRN
The following applies: protein: recombinant; tags: N-terminal GST; dsDNA, one strand shown. In outline: as §1

The target of test [5] is T4, GABPA (Homo sapiens, UniProt Q06546 1-454).
T4 sequence: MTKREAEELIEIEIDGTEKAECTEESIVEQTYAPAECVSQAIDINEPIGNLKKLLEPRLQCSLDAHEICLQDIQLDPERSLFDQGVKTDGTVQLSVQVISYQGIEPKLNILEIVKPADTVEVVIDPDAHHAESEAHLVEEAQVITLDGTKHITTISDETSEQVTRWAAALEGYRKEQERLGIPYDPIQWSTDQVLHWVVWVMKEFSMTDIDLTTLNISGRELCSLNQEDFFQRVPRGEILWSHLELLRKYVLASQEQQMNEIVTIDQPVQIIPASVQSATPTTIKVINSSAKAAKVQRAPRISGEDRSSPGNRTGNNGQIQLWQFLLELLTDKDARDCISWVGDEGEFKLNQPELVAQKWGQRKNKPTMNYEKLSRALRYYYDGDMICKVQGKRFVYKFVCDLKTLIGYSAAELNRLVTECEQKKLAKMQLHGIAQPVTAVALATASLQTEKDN
The following applies: protein: recombinant; tags: N-terminal GST; dsDNA, one strand shown. In outline:
as §1

Test [6] addresses T5, ERG (Homo sapiens, UniProt P11308 1-479).
T5 sequence: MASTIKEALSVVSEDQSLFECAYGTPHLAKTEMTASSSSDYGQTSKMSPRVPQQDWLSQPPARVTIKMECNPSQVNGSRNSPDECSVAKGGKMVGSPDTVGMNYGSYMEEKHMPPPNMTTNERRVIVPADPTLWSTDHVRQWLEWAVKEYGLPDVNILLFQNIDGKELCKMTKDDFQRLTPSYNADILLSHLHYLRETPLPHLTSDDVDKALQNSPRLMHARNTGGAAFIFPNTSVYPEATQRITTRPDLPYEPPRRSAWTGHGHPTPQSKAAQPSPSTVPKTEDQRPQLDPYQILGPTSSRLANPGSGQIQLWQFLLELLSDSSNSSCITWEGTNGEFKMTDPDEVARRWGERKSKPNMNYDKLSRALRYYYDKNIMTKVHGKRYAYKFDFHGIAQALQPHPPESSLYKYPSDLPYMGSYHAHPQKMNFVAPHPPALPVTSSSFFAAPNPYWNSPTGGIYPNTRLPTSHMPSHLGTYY
The note with it: protein: recombinant; tags: N-terminal GST; dsDNA, one strand shown. In a few lines:
as §1

Test [7] concerns the target SPI1 (Homo sapiens, UniProt P17947 1-270). The following applies: protein: recombinant; tags: N-terminal GST; dsDNA, one strand shown. In a few lines: as §1
The target in test [8] is SPIB (Homo sapiens, UniProt Q01892 1-262). The following applies: protein: recombinant; tags: N-terminal GST; dsDNA, one strand shown. In outline: as §1
Chain of SPIB (Q01892 whole entry): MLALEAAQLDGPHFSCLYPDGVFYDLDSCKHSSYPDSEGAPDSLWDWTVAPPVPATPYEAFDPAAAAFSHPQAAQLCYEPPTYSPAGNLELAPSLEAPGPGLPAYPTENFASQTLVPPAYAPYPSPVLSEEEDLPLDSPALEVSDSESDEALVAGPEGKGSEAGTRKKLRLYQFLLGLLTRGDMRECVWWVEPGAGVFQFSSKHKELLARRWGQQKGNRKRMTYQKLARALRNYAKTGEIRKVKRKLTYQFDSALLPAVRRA
In test [9] the target is T6, ELK4 (Homo sapiens, UniProt P28324-2 1-405).
T6 sequence: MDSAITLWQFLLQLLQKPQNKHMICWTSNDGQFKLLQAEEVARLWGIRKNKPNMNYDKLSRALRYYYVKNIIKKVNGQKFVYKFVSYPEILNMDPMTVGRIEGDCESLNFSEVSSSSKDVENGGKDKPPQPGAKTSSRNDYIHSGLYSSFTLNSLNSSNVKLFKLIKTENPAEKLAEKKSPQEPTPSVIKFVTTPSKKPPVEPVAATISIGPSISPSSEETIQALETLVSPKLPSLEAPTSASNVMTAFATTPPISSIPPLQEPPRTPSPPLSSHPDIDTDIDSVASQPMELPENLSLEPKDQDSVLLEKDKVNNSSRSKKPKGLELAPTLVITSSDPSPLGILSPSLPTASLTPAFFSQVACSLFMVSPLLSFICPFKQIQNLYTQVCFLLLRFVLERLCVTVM
The following applies: protein: recombinant; tags: N-terminal GST; dsDNA, one strand shown. In a few lines:
as §1

For test [10], the target named is T7, ETV2 (Homo sapiens, UniProt O00321 1-342).
T7 sequence: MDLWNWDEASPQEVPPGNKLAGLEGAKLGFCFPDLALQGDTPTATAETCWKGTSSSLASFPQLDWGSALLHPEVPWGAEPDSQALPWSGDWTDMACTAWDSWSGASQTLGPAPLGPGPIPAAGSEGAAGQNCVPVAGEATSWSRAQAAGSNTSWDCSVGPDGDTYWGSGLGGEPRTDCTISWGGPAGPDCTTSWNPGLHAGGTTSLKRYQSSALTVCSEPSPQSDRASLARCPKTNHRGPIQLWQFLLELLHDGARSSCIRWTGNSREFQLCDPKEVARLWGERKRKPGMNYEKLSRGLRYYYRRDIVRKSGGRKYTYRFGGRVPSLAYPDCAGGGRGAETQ
The note with it: protein: recombinant; tags: N-terminal GST; dsDNA, one strand shown. In outline: as §1

The target in test [11] is CRX (Homo sapiens, UniProt O43186 1-299). The note with it: protein: recombinant; tags: N-terminal GST; dsDNA, one strand shown. In outline: as §1
Chain of CRX (O43186 whole entry): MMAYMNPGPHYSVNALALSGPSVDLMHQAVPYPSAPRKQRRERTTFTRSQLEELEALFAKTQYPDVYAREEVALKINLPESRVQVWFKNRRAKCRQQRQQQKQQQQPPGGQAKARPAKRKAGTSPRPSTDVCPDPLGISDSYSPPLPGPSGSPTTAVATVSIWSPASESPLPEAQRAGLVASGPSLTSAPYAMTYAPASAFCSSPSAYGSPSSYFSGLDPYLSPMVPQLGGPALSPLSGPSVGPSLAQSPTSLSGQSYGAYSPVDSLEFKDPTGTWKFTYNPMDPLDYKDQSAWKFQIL
The target of test [12] is T8, ETV3L (Homo sapiens, UniProt Q6ZN32 1-361).
T8 sequence: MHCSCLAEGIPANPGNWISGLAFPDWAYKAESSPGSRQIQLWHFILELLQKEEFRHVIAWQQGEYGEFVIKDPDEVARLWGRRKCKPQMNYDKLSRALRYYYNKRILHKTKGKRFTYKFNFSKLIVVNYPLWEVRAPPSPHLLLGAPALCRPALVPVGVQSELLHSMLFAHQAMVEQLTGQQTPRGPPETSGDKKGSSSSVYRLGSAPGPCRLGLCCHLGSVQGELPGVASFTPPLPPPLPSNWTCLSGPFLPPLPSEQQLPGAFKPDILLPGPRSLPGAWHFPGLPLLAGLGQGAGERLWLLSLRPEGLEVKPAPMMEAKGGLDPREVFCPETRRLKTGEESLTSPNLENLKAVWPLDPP
The following applies: protein: recombinant; tags: N-terminal GST; dsDNA, one strand shown. In a few lines: as §1

Test [13] concerns the target T9, ETS2 (Homo sapiens, UniProt P15036 1-469).
T9 sequence: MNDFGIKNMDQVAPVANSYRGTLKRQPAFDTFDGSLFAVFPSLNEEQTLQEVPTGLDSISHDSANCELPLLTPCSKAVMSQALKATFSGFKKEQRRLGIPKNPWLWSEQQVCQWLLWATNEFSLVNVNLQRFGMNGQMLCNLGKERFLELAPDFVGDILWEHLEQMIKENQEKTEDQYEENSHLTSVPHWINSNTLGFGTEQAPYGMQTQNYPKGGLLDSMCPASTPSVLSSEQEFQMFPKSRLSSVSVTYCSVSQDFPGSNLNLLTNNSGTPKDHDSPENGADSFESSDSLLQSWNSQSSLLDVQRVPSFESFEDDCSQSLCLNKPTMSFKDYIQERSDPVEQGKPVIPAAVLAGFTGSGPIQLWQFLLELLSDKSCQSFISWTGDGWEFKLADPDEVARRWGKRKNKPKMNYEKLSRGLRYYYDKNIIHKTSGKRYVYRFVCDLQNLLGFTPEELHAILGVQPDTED
The following applies: protein: recombinant; tags: N-terminal GST; dsDNA, one strand shown. In outline:
as §1

Test [14] has as its target T10, ETV7 (Homo sapiens, UniProt Q9Y603 1-341).
T10 sequence: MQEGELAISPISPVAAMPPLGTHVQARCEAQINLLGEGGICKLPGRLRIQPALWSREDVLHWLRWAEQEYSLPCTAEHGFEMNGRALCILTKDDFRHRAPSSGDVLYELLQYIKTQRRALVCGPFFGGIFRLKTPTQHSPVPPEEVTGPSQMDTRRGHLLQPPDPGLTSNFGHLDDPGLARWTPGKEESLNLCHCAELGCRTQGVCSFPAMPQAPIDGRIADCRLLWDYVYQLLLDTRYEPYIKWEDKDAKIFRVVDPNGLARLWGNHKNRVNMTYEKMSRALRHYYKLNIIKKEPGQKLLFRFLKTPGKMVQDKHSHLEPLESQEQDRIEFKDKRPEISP
The note with it: protein: recombinant; tags: N-terminal GST; dsDNA, one strand shown. In a few lines: as §1

Test [15] concerns the target T11, ELF5 (Homo sapiens, UniProt Q9UKW6-2 1-255).
T11 sequence: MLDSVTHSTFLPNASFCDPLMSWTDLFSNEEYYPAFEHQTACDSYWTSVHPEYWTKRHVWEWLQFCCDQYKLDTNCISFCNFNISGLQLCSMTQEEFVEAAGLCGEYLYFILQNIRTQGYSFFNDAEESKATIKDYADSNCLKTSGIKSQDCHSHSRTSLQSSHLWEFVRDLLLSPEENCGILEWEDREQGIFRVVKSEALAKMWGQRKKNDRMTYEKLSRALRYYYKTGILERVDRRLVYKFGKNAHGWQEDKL
The note with it: protein: recombinant; tags: N-terminal GST; dsDNA, one strand shown. In a few lines:
as §1

On to CCAGCA, for which the binding signal in test [1] was 1 fold enrichment (6-mer frequency, TF over GST control); in test [2] it was 1.21 fold enrichment (6-mer frequency, TF over GST control); in test [3], 1.1 fold enrichment (6-mer frequency, TF over GST control); in test [4] it was 1.06 fold enrichment (6-mer frequency, TF over GST control).
As for GCGATA, the binding signal was 1 fold enrichment (6-mer frequency, TF over GST control) in [5]; 1 fold enrichment (6-mer frequency, TF over GST control) in test [6]; 1.03 fold enrichment (6-mer frequency, TF over GST control) in test [7]; 1.02 fold enrichment (6-mer frequency, TF over GST control) in [8]; 1.1 fold enrichment (6-mer frequency, TF over GST control) in test [1]; 1.06 fold enrichment (6-mer frequency, TF over GST control) in test [2]. For the same sequence, the binding signal was 1.07 fold enrichment (6-mer frequency, TF over GST control) in test [9]; 1.11 fold enrichment (6-mer frequency, TF over GST control) in [10]; 1.02 fold enrichment (6-mer frequency, TF over GST control) in test [4]; 1.11 fold enrichment (6-mer frequency, TF over GST control) in test [11]; 1.03 fold enrichment (6-mer frequency, TF over GST control) in [12]; 1.04 fold enrichment (6-mer frequency, TF over GST control) in test [13]. The binding signal in test [14] was 1.06 fold enrichment (6-mer frequency, TF over GST control); in [15] it was 1.02 fold enrichment (6-mer frequency, TF over GST control).
